{"source": "PubChem BioAssay (EPA / NIEHS)", "note": "“And” between values parts separate entries of the source, which are not always exact repeats. Equal values may be shown once. Records with an inconclusive call do not appear. The source made the active and inactive calls. Rule for the calls: active = hit-call score of the fitted dose curve at least 0.9, where 1 is the maximum; inconclusive = response in the unintended direction; inactive = score below 0.9."}
{"biological_target": "rat Thyrotropin Releasing Hormone Receptor (TRH), Trhr (gene 25570) (UniProt Q01717)", "sequence (Q01717 whole entry, looked up)": "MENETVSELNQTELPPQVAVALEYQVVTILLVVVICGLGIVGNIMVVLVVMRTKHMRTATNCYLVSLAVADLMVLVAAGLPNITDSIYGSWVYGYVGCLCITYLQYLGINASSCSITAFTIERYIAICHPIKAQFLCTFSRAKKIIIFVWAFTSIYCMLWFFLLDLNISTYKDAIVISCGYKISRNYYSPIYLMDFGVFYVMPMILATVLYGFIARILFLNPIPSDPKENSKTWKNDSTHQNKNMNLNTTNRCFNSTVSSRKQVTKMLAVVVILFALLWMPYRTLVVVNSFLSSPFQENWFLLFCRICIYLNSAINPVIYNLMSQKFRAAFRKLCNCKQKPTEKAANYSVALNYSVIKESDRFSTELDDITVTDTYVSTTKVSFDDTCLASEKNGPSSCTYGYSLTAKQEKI", "assay": "NVS_GPCR_rTRH: NovaScreen (NVS) G Protein-Coupled Receptor Assay for rat Thyrotropin Releasing Hormone Receptor (TRH) (AID 2283329);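 note: hit means lower bound tracer signal versus DMSO baseline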", "procedure,_shortened": "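Cell-free radioligand binding on rat forebrain membranes; bound tracer measured by filter-based scintillation counting 4 hours after dosing. Loss of signal versus DMSO baseline indicates displacement; primary screen at 25 uM in duplicate, actives then run in concentration series.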"}
{"smiles": "CCCCCCCCCc1ccc(O)cc1", "outcome": "inactive"}
{"smiles": "CCNc1nc(NC(C)C)nc(SC)n1", "outcome": "inactive"}
{"smiles": "Sc1ccccc1", "outcome": "inactive"}
{"smiles": "C[C@]12CCC(=O)C=C1CC[C@@H]1[C@@H]2CC[C@@]2(C)[C@H]1CC[C@]2(C)O", "outcome": "inactive"}
{"smiles": "OCC(O)CO", "outcome": "inactive"}
{"biological_target": "rat Oxytocin Receptor (OXT), Oxtr (gene 25342) (UniProt P70536)", "sequence (P70536 whole entry, looked up)": "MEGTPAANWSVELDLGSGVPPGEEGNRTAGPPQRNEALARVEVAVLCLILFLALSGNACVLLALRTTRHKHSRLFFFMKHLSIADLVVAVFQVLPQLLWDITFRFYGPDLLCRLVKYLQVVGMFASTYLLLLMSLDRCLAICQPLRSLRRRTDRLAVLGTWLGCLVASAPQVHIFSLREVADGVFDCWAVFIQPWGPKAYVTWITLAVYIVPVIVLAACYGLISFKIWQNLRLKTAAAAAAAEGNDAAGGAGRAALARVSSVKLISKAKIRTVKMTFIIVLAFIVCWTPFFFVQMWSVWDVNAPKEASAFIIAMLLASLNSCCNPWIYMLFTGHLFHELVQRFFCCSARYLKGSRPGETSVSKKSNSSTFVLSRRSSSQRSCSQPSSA", "assay": "NVS_GPCR_rOXT: NovaScreen (NVS) G Protein-Coupled Receptor Assay for rat Oxytocin Receptor (OXT) (AID 2283330)", "protocol": "NVS_GPCR_rOXT is a biochemical, single-readout assay that uses extracted gene-proteins from Rat uterine membranes in a tissue-based cell-free assay. Measurements were taken 1 hour after chemical dosing in a 48-well plate.NVS_GPCR_rOXT is one of one assay component(s) measured or calculated from the NVS_GPCR_rOXT assay. It is designed to make measurements of radioligand binding, a form of binding reporter, as detected with scintillation counting signals by Filter-based radiodetection technology.Data from the assay component NVS_GPCR_rOXT was analyzed into 1 assay endpoint. This assay endpoint, NVS_GPCR_rOXT, was analyzed in the positive analysis fitting direction relative to DMSO as the negative control and baseline of activity. Using a type of binding reporter, loss-of-signal activity can be used to understand changes in the binding as they relate to the gene Oxtr. Furthermore, this assay endpoint can be referred to as a primary readout, because the performed assay has only produced 1 assay endpoint. To generalize the intended target to other relatable targets, this assay endpoint is annotated to the gpcr intended target family, where the subfamily is rhodopsin-like receptor.\nBinding assays used specific radioligands (tritiated, iodinated) with non-radioactive competitive displacement ligands in agonist or antagonist protocols (as indicated) and various reference compounds and inhibitors to titrate specific binding to receptors and transporters. Most enzyme assays (CYPs, kinases, phosphatases, proteases, HDACs) used recombinant protein and specific substrates (fluorescence mostly, some colorimetric and radioactive) and inhibitors, followed by a biochemical separation of substrate and product. All assays for the biochemical HTS were initially run in duplicate at a single concentration (10 uM for CYP450 assays and 25 uM for all others). Assay-chemical combinations meeting a pre-defined threshold (e.g., 30% inhibition and other criteria defined below) were then run in singleton concentration-response format with maximum concentration of 20 uM for CYPs and 50 uM for all others. Each assay was run with positive and negative controls, and concurrent controls on every plate. The follow-up (secondary) screen tested active chemical-pairs in concentration series, as well as a few additional assays not tested in the primary screen, some selected negative inactives, and several cases re-run in the concentration series for confirmatory purposes."}
{"smiles": "Clc1ccc(Cl)cc1", "outcome": "inactive"}
{"smiles": "Oc1ccc(C(c2ccc(O)cc2)(C(F)(F)F)C(F)(F)F)cc1", "AC50": "13.6 µM (active)"}
{"smiles": "CCCCCCCCCC[N+](C)(C)CCCCCCCCCC", "AC50": "18.6 µM (active)"}
{"smiles": "O=C(NC(=O)c1cc(F)c(F)cc1Cl)Nc1cc(F)ccc1N1CCC(C(=O)O)CC1", "outcome": "inactive"}
{"biological_target": "human Peripheral-type Benzodiazepine Receptor (PBR), TSPO (gene 706) (UniProt P30536)", "sequence (P30536 whole entry, looked up)": "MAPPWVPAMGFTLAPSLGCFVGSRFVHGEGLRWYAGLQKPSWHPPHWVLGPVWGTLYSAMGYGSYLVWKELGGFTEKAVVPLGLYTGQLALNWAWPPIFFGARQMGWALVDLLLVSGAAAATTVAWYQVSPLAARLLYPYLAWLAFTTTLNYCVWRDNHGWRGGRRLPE", "assay": "NVS_MP_hPBR: NovaScreen (NVS) Membrane Protein Assay for human Peripheral-type Benzodiazepine Receptor (PBR) (AID 2283331);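 note: hits reduce radioligand binding relative to DMSO baseline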", "procedure,_shortened": "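Cell-free binding to human colonic membrane preparations measured by filter-based scintillation counting after 1 h. Compounds first run at 25 uM in duplicate, then concentration series for actives; signal loss against DMSO baseline.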"}
{"smiles": "Cc1cc(O)ccc1Cl", "AC50": "2.64 µM (active)"}
{"smiles": "CCC(C)(CC)c1cc(NC(=O)c2c(OC)cccc2OC)on1", "outcome": "inactive"}
{"smiles": "CCSC(=O)N(CC)C1CCCCC1", "outcome": "inactive"}
{"smiles": "CCC(C)(c1ccc(O)cc1)c1ccc(O)cc1", "AC50": "9.64 µM (active) and 2.96 µM (active) and 14.1 µM (active)"}
{"smiles": "CO/C=C(/C(=O)OC)c1ccccc1COc1cccc(C(F)(F)F)n1", "AC50": "4.21 µM (active)"}
{"smiles": "Cc1ccccc1CO[C@@H]1C[C@@]2(C(C)C)CC[C@]1(C)O2", "AC50": "8.27 µM (active)"}
{"smiles": "Cc1ccc(O)c(C)c1", "outcome": "inactive"}
{"smiles": "CCCCCCCCCC[N+](C)(C)CCCCCCCCCC", "AC50": "21.5 µM (active)"}
{"smiles": "CC(C)(c1ccccc1)c1ccc(O)cc1", "outcome": "inactive"}
